Screening results: PubChem BioAssay, several laboratories
Autofluor counter: flagged as autofluorescent in microsphere protease counterscreen; compound autofluorescence counterscreen, microsphere flow cytometry; stronger effect = higher value; fluorescence intensity (test concentration not listed); hit rate 3.1% among 360,000; in the data active means fluorescence intensity above about 16000; inconclusive means no clear call, values can overlap the other calls
BoNT-F LC inh: inhibitors of Botulinum neurotoxin F light chain protease | Multiplex microsphere protease cleavage assay, flow cytometry | inhibition, % at 10 µM | hit rate 0.22% among 360,000 | AID 588497; in the data active means inhibition above about 35%, passing the limit was not always enough; inconclusive means no clear call, values can overlap the other calls; further: plate controls were buffer without enzyme for full effect and enzyme alone for no effect
3CLpro inhibitor: SARS-CoV 3CLpro protease inhibition; P0C6X7; recombinant SARS-CoV 3CLpro, quenched FRET peptide cleavage; inhibition, % at 6 µM; hit rate 0.14% among 290,000; AID 1706; in the data active means inhibition above about 12%
BoNT-A LC inh2: blocks Botulinum neurotoxin A light chain protease; hit rate 0.17% among 360,000; inhibition, % at 10 µM; multiplex microsphere protease substrate cleavage, flow cytometry; in the data active means inhibition above about 30%; inconclusive means no clear call, values can overlap the other calls; further: plate controls were buffer without enzyme for full effect and enzyme alone for no effect
CCHF vOTU inh-1: blocks the CCHF virus ovarian tumor domain protease; hit rate 0.55% among 370,000; inhibition, % at 11.5 µM; CCHFV vOTU protease, Pep-AMC fluorescence; further: 0% = vehicle wells with enzyme and 100% = no enzyme wells
Anthrax LF inh2: blocks Bacillus anthracis lethal factor protease | multiplex microsphere protease cleavage assay, LF | inhibition, % at 10 µM | hit rate 0.12% among 360,000; in the data active means inhibition above about 30%; inconclusive means no clear call, values can overlap the other calls; further: plate controls were buffer without enzyme for full effect and enzyme alone for no effect
Target sequence (P15917 whole entry, looked up): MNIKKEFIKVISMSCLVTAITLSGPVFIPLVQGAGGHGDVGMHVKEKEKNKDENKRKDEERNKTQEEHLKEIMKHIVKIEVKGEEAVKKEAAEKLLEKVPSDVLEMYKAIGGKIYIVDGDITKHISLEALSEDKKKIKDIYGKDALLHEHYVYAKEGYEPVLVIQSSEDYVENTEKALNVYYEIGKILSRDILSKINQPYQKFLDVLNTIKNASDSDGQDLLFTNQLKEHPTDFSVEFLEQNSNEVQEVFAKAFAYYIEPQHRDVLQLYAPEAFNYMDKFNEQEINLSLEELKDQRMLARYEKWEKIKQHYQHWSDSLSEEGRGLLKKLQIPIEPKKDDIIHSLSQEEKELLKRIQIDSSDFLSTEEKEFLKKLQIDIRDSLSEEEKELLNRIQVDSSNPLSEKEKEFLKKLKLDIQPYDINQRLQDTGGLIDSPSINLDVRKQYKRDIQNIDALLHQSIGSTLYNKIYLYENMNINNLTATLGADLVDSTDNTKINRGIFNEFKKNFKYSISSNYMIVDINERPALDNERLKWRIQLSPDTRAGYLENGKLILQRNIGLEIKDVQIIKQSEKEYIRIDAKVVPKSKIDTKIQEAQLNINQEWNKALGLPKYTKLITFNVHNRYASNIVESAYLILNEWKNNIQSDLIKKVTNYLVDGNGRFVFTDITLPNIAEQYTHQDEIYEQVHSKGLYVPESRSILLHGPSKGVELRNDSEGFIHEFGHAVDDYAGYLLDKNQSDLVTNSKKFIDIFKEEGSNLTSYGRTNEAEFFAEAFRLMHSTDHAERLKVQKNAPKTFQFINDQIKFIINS
CCHF vOTU inh-2: confirmation of CCHF virus vOTU protease inhibitors | hit rate 17% among 1,900 | inhibition, % at 11.5 µM | Recombinant CCHFV vOTU, Pep-AMC fluorescence | shares compounds with CCHF vOTU inh-1
The depositor's hits bear a star; ? = inconclusive; . = not tested or not shown. In the library only some 3.9% were active in any assay of this set; here they are far more common. Unless noted, no stated cut-off is given here; in the data, active means inhibition above about 30%; inactive means the rest.

SMILES	Autofluor counter	BoNT-F LC inh	3CLpro inhibitor	BoNT-A LC inh2	CCHF vOTU inh-1	Anthrax LF inh2	CCHF vOTU inh-2
O=C(O)COc1ccccc1/C=N/NC(=O)Cc1csc(Nc2cccc(C(F)(F)F)c2)n1	4784	-6	5	-1	32*	-6	-2
O=c1[nH]c(C2CCCN(S(=O)(=O)Cc3ccccc3)C2)nc2c1nnn2Cc1cccc(Cl)c1 (centres undefined)	4109	-13	1	-1	30*	-3	-5
Nc1cc2c(cc1Br)[nH]c(=O)c1ccccc12	3658	7	.	12	101*	22	84*
CCN(CC)S(=O)(=O)N1CCC(C(=O)NCc2ccco2)CC1	4573	4	-3	0	-1	-4	.
CC1=NN(c2cccc(Cl)c2)C(=O)C1	4408	-5	4	0	44*	-7	2
Cc1cc(OC(C)CCN2CCC(C(O)(c3ccccc3)c3ccccc3)CC2)ccc1Br (centres undefined)	.	.	.	.	8	.	.
NC(=O)c1sc2nc3c(c(-c4ccco4)c2c1N)CCC3	10619	-8	-16	1	49*	-5	13
Cc1cnc(C2OCCO2)c2cccc(N)c12	3808	2	.	0	38*	1	65*
O=C(c1cccs1)N1CC[C@H]2[C@H](CCCN2Cc2cc(F)cc(F)c2)C1	.	.	.	.	3	.	.
CSc1nc2ncc3c(n2n1)CC1c2ccccc2CCN1C3=O (centres undefined)	9385	0	6	1	-19	-2	.
Cn1nnnc1SCCNCc1cccnc1	11069	4	6	0	-2	-3	.
COc1ccc(NC(=O)c2cccnc2)cc1	3239	?	-1	-2	-14	7	.
O=C(c1ccco1)N1CCN(C(=O)c2ccc(CS(=O)c3ccc(Cl)cc3)o2)CC1 (centres undefined)	4513	-5	1	-1	39*	-2	-8
COC(=O)[C@]12C[C@H](CC(=O)NCC34CC5CC(CC(C5)C3)C4)C(=O)N(Cc3ccc(Cl)cc3Cl)C1=C[C@H](C1CCCC1)O[C@@H]2C	.	.	.	.	8	.	.
O=C(CN(Cc1cccs1)C(=O)CNS(=O)(=O)c1ccccc1)NCc1ccco1	2589	7	1	1	4	2	.
Cc1cccc(NS(=O)(=O)c2ccc3[nH]c(=O)cc(C(=O)OC(C)C(=O)Nc4ccc([N+](=O)[O-])cc4)c3c2)c1 (centres undefined)	4679	-5	3	-1	34*	-1	-10
Cc1ccc(S(=O)(=O)N(C)[C@H]2C[C@H]3c4cc(-c5ccccc5C)ccc4CCN3C[C@H]2[C@H](C)O)cc1	.	.	.	.	-2	.	.
O=C(NCc1ccc(OC(F)(F)F)cc1)C1CC(c2c(Cl)cccc2Cl)=NO1 (centres undefined)	4260	-3	10	0	30*	-4	4
CCCCCC[C@H](CN(CCCC)S(C)(=O)=O)c1ccccc1	.	.	.	.	26	.	.
CC1CCN(C2(O)C(=O)Nc3ccc(Br)cc32)CC1 (centres undefined)	3330	12	-2	1	3	-1	.
Cc1ccccc1-c1ccc2c(c1)[C@@H]1C[C@H](N(C)C(=O)c3ccco3)[C@H]([C@H](C)O)CN1CC2	.	.	.	.	-13	.	.
O=C1C(Cl)=C(NCCCN2CCOCC2)C(=O)c2ccccc21	3851	-4	.	0	17	-6	.
CCCCn1c(CN2CCN(c3ccccc3)CC2)nc2c1c(=O)n(C)c(=O)n2C	5771	7	2	0	.	2	.
COc1cc(/C=N/NC(=O)C(Cc2c[nH]c3ccccc23)NC(=O)OCc2ccccc2)cc([N+](=O)[O-])c1O (centres undefined)	9242	-15	-1	-2	35*	-1	10
O=C(O)C1(c2ccccc2)CCN(S(=O)(=O)c2ccccc2)CC1	4504	-4	4	0	2	-3	.
SMILES	Autofluor counter	BoNT-F LC inh	3CLpro inhibitor	BoNT-A LC inh2	CCHF vOTU inh-1	Anthrax LF inh2	CCHF vOTU inh-2
COc1cc(C(c2c(C(=O)O)[nH]c3ccccc23)c2c(C(=O)O)[nH]c3ccccc23)ccc1OCc1ccccc1	3173	-1	11	3	39*	-3	22
CCCCCNC(=O)C(c1ccc(C(F)(F)F)cc1)n1c(=O)c(-c2ccco2)nc2ccccc21 (centres undefined)	.	.	.	.	31*	.	-20
Cc1ccc(-c2cc(C(=O)NN=Cc3ccc(F)cc3)[nH]n2)cc1C	.	.	.	.	9	.	.
COC(=O)c1ccc(NC(=O)CN2C(=O)CSC2=O)cc1	3231	2	0	-1	2	-4	.
COC(=O)C1CN(Cc2ccc(Cl)cc2)CCS(=O)(=O)N1Cc1cn(Cc2ccc(Cl)cc2)nn1 (centres undefined)	.	.	.	.	9	.	.
CCOC(=O)[C@]12CCC=C1N(Cc1ccc(Cl)cc1Cl)C(=O)[C@H](CC(=O)NCc1ccc(C)o1)C2	4226	-1	.	-2	34*	-10	-11
NC(=NCc1ccccc1)NC(=O)OCc1ccccc1	.	.	.	.	3	.	.
Cc1noc(NS(=O)(=O)c2ccc(NS(=O)(=O)c3ccc(C(C)(C)C)cc3)cc2)c1C	4045	11	.	0	30*	-10	-15
COc1ccccc1-c1sc2cc3c(cc2c1-c1ccc(O)cc1)OCO3	4901	-12	.	-2	30*	-4	-2
CC(C)(C)c1cc(=O)n(-c2ccccc2)[nH]1	2496	-10	-3	-1	77*	0	-7
CCc1c(C)nc2c(C)cccc2c1SCCC#N	2234	1	-5	0	33*	1	-11
Cc1cc(/C=C(\C#N)C(=O)O)c(C)n1CCC(C)C	4648	-2	0	0	30*	-2	4
CCC(=O)N1CCc2cc(S(=O)(=O)NCCC(=O)N3CCc4ccccc4C3)ccc21	10223	3	3	0	-6	-4	.
CN(C1=C(NC(=O)c2ccc(Cl)cc2)C(=O)c2ccccc2C1=O)c1ccccc1	1490	-28	2	0	45*	-4	14
COc1ccc(C(=O)NC(=S)Nc2cccc3cc(O)ccc23)cc1OC	6421	-12	4	-3	31*	-6	-11
Cc1ccsc1/C=N\Nc1cn[nH]c(=O)c1Cl	4388	-4	3	0	30*	-3	3
CCCCn1c(NS(=O)(=O)c2ccccc2)c(C(=O)OCC)c2nc3ccccc3nc21	2199	-22	1	6	35*	2	74*
O=C1CC(N2CCOCC2)=NC(=O)N1c1ccc(Br)cc1	.	.	.	.	-9	.	.
N/C(=N\OC(=O)Cc1ccc(-c2ccccc2)cc1)c1cccnc1	15735	3	2	2	-7	-2	.
Cc1ccc(Cc2c(-c3cccc(Br)c3)nc3c4ccccc4ccn23)cc1	.	.	.	.	4	.	.
